Reference: PubChem BioAssay (Tox21)
Where “and” joins values, the source holds several entries; their conditions need not be identical. Identical values can stand only once. Inconclusive results are not listed. A call without a number means that no potency is given here. Where a structure was tested more than once in an assay, its records may differ in their call. Calls of active or inactive are those of the source. Calls come from the whole dose curve; as a rule, active = well fitted cell-killing curve with a large enough effect in the repeat runs; inconclusive = weak or mixed curves; inactive = no such curve, though single readings can be large or run the other way.

assay: qHTS assay for identifying genotoxic compounds that show differential cytotoxicity against isogenic chicken DT40 cell lines with known DNA damage response pathways - Rad54/Ku70 mutant cell line (AID 743015); conditions: DT40 Rad54/Ku70 mutant viability, CellTiter-Glo, 40 h; series mostly up to 66.8 µM; note: nearly all actives have a fitted effect of over 60% in size
Text: National Center for Advancing Translational Sciences [NCATS]
NIH Chemical Genomics Center [NCGC]
U.S. Environmental Protection Agency [EPA]
National Institutes of Environmental Health Sciences [NIEHS]
National Toxicology Program [NTP]
U.S. Food and Drug Administration [FDA]
DNA repair pathways play a critical role in cellular homeostasis by repairing DNA damage induced by endogenous processes and xenobiotics. Isogenic chicken DT40 cell lines deficient in different DNA repair pathways can be used to identify genotoxic compounds and aid in characterizing the nature of the DNA damage induced. Two DNA repair-deficient cell lines with disrupted genes, Rad54/Ku70 or Rev3, were used to screen the Tox21 10K compound library. Possible genotoxicity was based on the presence of a significant increase in cytotoxicity in one or more of the DNA repair-deficient cell lines compared to that observed in the parental DNA repair-proficient cell line. CellTiter Glo viability assay (Promega, Madison, WI) was used to measure cell viability in these cells after compound treatment. This assay includes the data from the Rad54/Ku70 mutant cell line.
Tox21 Assay Protocol Summary:
300 DT40 mutant cells in 5 uL/well were dispensed into white, solid-bottom 1536-well plates using a Multidrop Combi (ThermoFisher Scientific, Waltham, MA) dispenser. After the assay plates were incubated at 37 C/5% CO2 for approximately 0.5 hour, 23 nL of compounds dissolved in DMSO, positive controls or DMSO only was transferred into the assay plate by a pintool work station (Kalypsys, San Diego, CA). The assay plates were incubated at 37 C/5% CO2 for 40 hours. After 5 uL per well of CellTiter-Glo reagent was added into each well of the assay plates, the plates were incubated for 30 min at room temperature and the luminescence intensity of the plates was measured using a ViewLux (PerkinElmer, Shelton, CT) plate reader.
Potency is the fitted concentration of half-maximal effect.

Question: Which Potency does the source give for `Nc1ccc2cc(S(=O)(=O)O)cc(O)c2c1` here?
Answer: inactive

Question: Which Potency does the source give for `CCCCCOC(=O)CCC` here?
Answer: inactive

Question: With `CC(C)NCC(O)COc1ccc(COCCOC(C)C)cc1` (stereo not given) as the compound, how does the Potency read?
Answer: inactive and 26.6 µM (active)

Question: For `CO[C@@H]1[C@@H](OC(N)=O)[C@@H](O)[C@H](Oc2ccc3c(O)c(NC(=O)c4ccc(O)c(CC=C(C)C)c4)c(=O)oc3c2C)OC1(C)C`, which Potency is on record?
Answer: inactive

Question: For `C[C@@H](Oc1ccc(CNC(=O)c2cccnc2Oc2ccc3c(c2)OCO3)c(F)c1)C(=O)O`, which Potency is on record?
Answer: inactive

Question: For `C=C(C)C(=O)OCc1ccccc1`, which Potency is on record?
Answer: inactive

Question: For `O=Cc1ccc(Cl)c(Cl)c1`, which Potency is on record?
Answer: inactive

Question: With `COc1ccc(OC)c(Cl)c1` as the compound, how does the Potency read?
Answer: inactive

Question: For `O=C1O[C@@H]2[C@@H](O)[C@H](O)O[C@@H]2[C@H]1O`, which Potency is on record?
Answer: inactive

Question: Which Potency does the source give for `CCCCCCCCC(=O)Cl` here?
Answer: inactive

Question: With `O=C(O)Cc1cn(-c2ccccc2)nc1-c1ccc(Cl)cc1` as the compound, how does the Potency read?
Answer: inactive

Question: With `CC(C)CCCC(C)(C)O` as the compound, how does the Potency read?
Answer: inactive

Question: Which Potency does the source give for `NC(CO)C(=O)NNCc1ccc(O)c(O)c1O` (stereo not given) here?
Answer: inactive

Question: For `CCCCN`, which Potency is on record?
Answer: inactive

Question: For `CC(CN)CC(C)(C)CCN` (stereo not given), which Potency is on record?
Answer: 44.4 µM (active)

Question: With `CC1(C)S[C@@H]2[C@H](N=CN3CCCCCC3)C(=O)N2[C@H]1C(=O)O` as the compound, how does the Potency read?
Answer: inactive

Question: For `c1ccc2c(c1)ccc1c3ccccc3ccc21`, which Potency is on record?
Answer: inactive

Question: With `O=C1c2cccc3c2[C@H](CCC3)CN1[C@@H]1CN2CCC1CC2` as the compound, how does the Potency read?
Answer: 23.7 µM (active)

Question: For `COc1cc(C(=S)N2CCOCC2)cc(OC)c1OC`, which Potency is on record?
Answer: inactive

Question: For `O=S(=O)(O)CCN1CCN(CCO)CC1`, which Potency is on record?
Answer: inactive

Question: With `CC(C)(C)OC(=O)c1ccc(O)cc1` as the compound, how does the Potency read?
Answer: inactive

Question: For `CCNC(=O)C1CC(C)CCC1C(C)C` (stereo not given), which Potency is on record?
Answer: inactive

Question: Which Potency does the source give for `OCCC(F)(F)C(F)(F)C(F)(F)C(F)(F)C(F)(F)C(F)(F)C(F)(F)C(F)(F)F` here?
Answer: inactive

Question: For `Nc1ccc(S(=O)(=O)Nc2ccc(Cl)nn2)cc1`, which Potency is on record?
Answer: inactive

Question: Which Potency does the source give for `Cc1cccc2nccnc12` here?
Answer: inactive

Question: With `CCC(C)NC(N)=O` (stereo not given) as the compound, how does the Potency read?
Answer: inactive

Question: Which Potency does the source give for `Brc1ccc(-c2ccccc2)cc1` here?
Answer: inactive

Question: With `N[C@@H](CCC(=O)N[C@@H](CS)C(=O)NCC(=O)O)C(=O)O` as the compound, how does the Potency read?
Answer: inactive

Question: With `CC(=O)Nc1ccc(S(=O)(=O)Cl)cc1` as the compound, how does the Potency read?
Answer: inactive

Question: Which Potency does the source give for `OCCCCC(O)CO` (stereo not given) here?
Answer: inactive

Question: Which Potency does the source give for `CCCCCCCCCCCCCC` here?
Answer: inactive

Question: With `CC(C)c1ccc2cc(C(C)C)ccc2c1` as the compound, how does the Potency read?
Answer: inactive

Question: Which Potency does the source give for `CC1(CO)CN(c2ccccc2)NC1=O` (stereo not given) here?
Answer: inactive

Question: With `N[C@@H](CCC(=O)Nc1ccc([N+](=O)[O-])cc1)C(=O)O` as the compound, how does the Potency read?
Answer: inactive

Question: Which Potency does the source give for `O=C1c2ccccc2C(=O)c2cc(S(=O)(=O)O)ccc21` here?
Answer: inactive

Question: Which Potency does the source give for `N#Cc1ccc(C(=O)O)cc1` here?
Answer: 61.1 µM (active)

Question: Which Potency does the source give for `CC(=O)OC(C)OC(=O)C(C)c1ccc(-c2ccccc2)c(F)c1` (stereo not given) here?
Answer: inactive

Question: With `COc1ccc(-c2cc(=O)c3c(O)cc(O[C@@H]4O[C@H](CO[C@@H]5O[C@@H](C)[C@H](O)[C@@H](O)[C@H]5O)[C@@H](O)[C@H](O)[C@H]4O)cc3o2)cc1O` as the compound, how does the Potency read?
Answer: inactive

Question: Which Potency does the source give for `CC(S)C(=O)NCC(=O)O` (stereo not given) here?
Answer: inactive

Question: With `Cc1ccccc1OCC(O)CO` (stereo not given) as the compound, how does the Potency read?
Answer: inactive
